# Most compounds without a hit are left out; they make up all but 7.3% or so of the library.
# Tau ThT inhib = tau fibrillization inhibition (ThT binding); P10636; recombinant tau K18 P301L, heparin-induced fibrillization, ThT fluorescence; Potency, µM (top dose mostly 57.4 µM), without a hit: at the highest dose activity, negative = inhibition, hits mostly inhibitors; 270,000 compounds, 2.1% hits; AID 1460; further: nearly all actives have a fitted effect of over 55% in size
# Target sequence (P10636 561-689 P618L limits assumed): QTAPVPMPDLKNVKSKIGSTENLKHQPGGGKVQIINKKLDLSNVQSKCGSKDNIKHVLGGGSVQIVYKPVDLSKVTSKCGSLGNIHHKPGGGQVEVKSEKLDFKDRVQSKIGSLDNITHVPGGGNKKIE
#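 ThT emission at 510 nm, taken 1 hr after adding 30 uM dye, quantifies aggregates formed when 20 uM heparin acts on human tau K18 P301L for 6 hr at 37 C.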
# Tau fluor cs = counter-screen for tau fibril formation inhibitors. tau K18 P301L (four-repeat tau fragment) Alexa594 fluorescence, heparin fibrillization. Potency, µM (series often up to 57.7 µM), for the others: top-dose activity change, negative = decrease. 280,000 compounds, 0.93% hits. AID 1463; further: nearly all actives have a fitted effect of over 55% in size
#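 Human K18 P301L tau (15 uM unlabeled plus 0.24 uM Alexa 594-labeled, final) in 100 mM sodium acetate pH 7 was mixed with compound and 20 uM heparin and incubated 6 hr at 37 C.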
# RORg inh = inhibitors of mouse ROR gamma transcriptional activity; P51450; Drosophila S2 Gal4-RORgamma UAS-luciferase reporter, 20 h; Potency, µM (series often up to 53.6 µM), for inactives: at the highest dose activity change, negative = inhibition, hits mostly inhibitors; 310,000 compounds, 5.4% hits; AID 2551; further: nearly all actives have a fitted effect of over 60% in size
# Target sequence (P51450 whole entry, looked up, the tested form may be a part): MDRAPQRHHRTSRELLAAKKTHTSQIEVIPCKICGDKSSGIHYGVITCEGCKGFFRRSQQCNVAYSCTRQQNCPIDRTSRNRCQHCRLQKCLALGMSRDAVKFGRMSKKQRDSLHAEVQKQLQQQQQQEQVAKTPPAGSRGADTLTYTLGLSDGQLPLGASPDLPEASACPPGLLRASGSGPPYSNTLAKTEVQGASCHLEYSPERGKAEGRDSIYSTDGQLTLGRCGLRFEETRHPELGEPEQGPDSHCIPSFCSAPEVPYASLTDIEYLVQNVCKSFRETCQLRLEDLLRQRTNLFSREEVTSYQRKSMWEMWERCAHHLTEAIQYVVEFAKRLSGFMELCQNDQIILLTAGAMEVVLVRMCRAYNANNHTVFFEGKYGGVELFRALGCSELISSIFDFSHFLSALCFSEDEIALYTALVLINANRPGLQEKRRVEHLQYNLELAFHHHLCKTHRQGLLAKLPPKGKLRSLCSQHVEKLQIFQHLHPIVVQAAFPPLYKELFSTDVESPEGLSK
#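 Schneider cells (Drosophila), stable Gal4 DBD–ROR gamma + UAS-luc; 1 hr cmpd preincubation; Cu2+ induction 700 uM final; 20 hr ambient; luminescence.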
# Tau FP inhib = tau fibrillization inhibition (FP) | 280,000 compounds, 0.39% hits | AID 1468 | P10636 | K18 P301L tau heparin fibrillization, Alexa594 FP, 6 h | Potency, µM (highest dose often 57.7 µM), without a hit: at the top dose activity, negative = inhibition, hits mostly inhibitors; further: nearly all actives have a fitted effect of over 55% in size
#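 K18 P301L tau (15 uM unlabeled/0.24 uM Alexa 594-labeled, final) + compound + heparin 20 uM final; 100 mM NaOAc pH 7; 6 hr 37 C; ThT 30 uM final added, 1 hr RT; FP ex 555/em 632 nm.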
# Gal4-VP16 FLuc = inhibits Gal4-VP16 luciferase reporter, ROR gamma counter-screen. Drosophila S2 Gal4-VP16 UAS-luciferase, luminescence, 20 h. Potency, µM (series often up to 53.6 µM), inactives show at the top dose activity, negative = inhibition, usual class: inhibitors. 310,000 compounds, 3.5% hits. AID 2546;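 further: Gal4-VP16 expression switched on by copper sulfate through the metallothionein promoter; nearly all actives have a fitted effect of over 50% in size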
# An asterisk follows results filed as active; ? = inconclusive; · = no result shown; ! = not active in a repeat; [ ] = another dose, or the depositor's remark. The call rests on the fitted dose curve; in most records, active means well fitted curve in the direction sought with a large enough effect; inconclusive means small, poorly fitted or top-dose-only effect, or another doubt; inactive means no such curve, though single readings can be large; an effect the other way counts as inactive or inconclusive. On the % scale 0 is the no-effect control and ±100 the full control effect; potency means the concentration at half of the fitted maximal effect.
SMILES,Tau ThT inhib,Tau fluor cs,RORg inh,Tau FP inhib,Gal4-VP16 FLuc
CN(C)c1ccc(N2C(=O)CC(Nc3ccc(N4CCOCC4)cc3)C2=O)cc1 (configuration not stated),14.1µM*,-15.1%,-0.6%,0.4%,-8.9%
CCc1ccn2cc(-c3cc(-c4ccccc4)no3)nc2c1,-1.4%,-19.4%,2.3%,-13.1%,-11.6%
COc1ccccc1NC(=S)NC(=O)CCCOc1ccc(Cl)cc1Cl,-18.2%,?,10µM*,?,15.8µM*
Cc1ccc(C(=O)Nc2nnc(C)s2)cc1,-7.5%,-8.6%,10µM*,-7.6%,-17.6%
CCOc1ccc(C(=O)Nc2ccc3nc(N4CCN(CC)CC4)cc(C)c3c2)cc1,·,·,-5.0%,·,1.1%
COc1ccc(CCNC(=O)c2ccc(Nc3nc4ccccc4n4nnnc34)cc2)cc1OC,-12.7%,-17.1%,·,-5.2%,·
O=C1C(Cc2ccc(O)cc2)NC(=S)N1C1CCCCC1 (configuration not stated),-12.1%,-14.8%,7.3%,-4.0%,-15.7%
COc1ccc(-c2nc(SCC(=O)NC3CCCC3)c(-c3ccc(C)cc3)[nH]2)cc1OC,?,17.8µM*[quencher],·,?,·
Cc1cc(O)ccc1Nc1nc(-c2sc(N)nc2C)cs1,12.6µM*,?,-27.5%,?,0.5%
COc1ccc(NC(=O)CS(=O)CC(=O)Nc2ccc(NC(C)=O)cc2)cc1 (configuration not stated),·,·,-29.3%,·,0.6%
O=C(Cc1cccs1)NCc1ccc(F)cc1,11.1%,3.0%,27.8%,-5.4%,19.2%
CCc1cc2c(=O)oc(-c3ccc(Br)cc3)nc2s1,·,·,24.7%,·,-3.4%
CN(CCc1ccc(Cl)c(Cl)c1)CCN1CCCCCC1,-0.2%,-8.5%,-35.6%,-15.2%,-1.8%
CCOc1ccc(Nc2cc(C)nc(-n3nc(C)cc3C)n2)cc1,-12.7%,-21.0%,0.159µM*,3.5%,0.891µM*
Cc1ccc(NC(=S)N2CC(C)OC(C)C2)cc1C (configuration not stated),·,·,15.8µM*,·,?
COc1ccccc1CNC(=O)CCc1c(C)nc2c(c(C)nn2-c2ccc(C)c(C)c2)c1C,-2.0%,-7.6%,·,0.3%,·
S=c1nc(Cc2ccc(Cl)cc2)[nH]c2ccccc12,-4.5%,-6.9%,1.78µM*,?,11.2µM*
COc1ccc(CCNC(=O)C(=O)NCC2OCCN2S(=O)(=O)c2ccc(C)cc2)cc1OC (configuration not stated),·,·,6.2%,·,10µM*
Cc1nnc(SCc2nc3ccccc3[nH]2)s1,-5.4%,-7.0%,9.3%,-8.1%,10.1%
CCC(=O)N1c2ccc(S(=O)(=O)CCC(=O)N3CCN(c4ccccc4F)CC3)cc2CC1C (configuration not stated),·,·,-15.2%,·,0.3%
CC(C)N(C(=S)NCc1ccccc1)c1ccccc1,-3.5%,-3.4%,7.94µM*,-6.5%,?
Cc1cc(C)c(OCC(=O)N(Cc2cccc(F)c2)Cc2ccco2)c(C)c1,?,-18.7%,·,-1.3%,·
CCC(C)(C)NC(=O)COc1ccc(C(=O)c2ccccc2)cc1,-4.5%,-7.5%,33.6%,0.5%,12.6µM*
CCCCNC(=S)Nc1ccc(Oc2ccccc2)cc1,?,?,1.41µM*,6.3%,5.62µM*
COc1ccc(CNC(=O)c2cc(-c3cccs3)nc3ccccc23)c(OC)c1,?,?,·,-14.7%,·
SMILES,Tau ThT inhib,Tau fluor cs,RORg inh,Tau FP inhib,Gal4-VP16 FLuc
Cc1ccc(CNC(=O)CCCN2C(=S)NC(C)(C)CC2C)cc1 (configuration not stated),0.2%,-5.3%,?,-9.7%,4.7%
CSc1ccc(/C=N/NC(=O)CNc2ccc3ccccc3c2)cc1,5.01µM*,14.1µM*[quencher],-6.2%,-3.1%,-0.6%
CCOC(=O)c1c(NC(=O)c2cccc(N3C(=O)CCC3=O)c2)sc(C)c1C,-5.9%,-13.0%,?,-5.9%,9.6%
O=C(Nc1ncccn1)c1cc(-c2ccc(F)cc2)nc2ccccc12,-3.5%,-7.1%,12.7%,-10.5%,-7.1%
C=CCN1C=C2C(=O)C(C)(OC(=O)CCC(=O)OC)C(=O)C(Br)=C2C=C1c1ccc(OC)cc1 (configuration not stated),14.1µM*!,-8.2%[11.6 µM],13.1%,?,-4.2%
NC(=O)c1cc2c3ccccc3ccn2c1-c1ccccc1,14.1µM*,14.1µM*[quencher],?,?,-21.1%
CC(C)Oc1ccc(C(=O)NC(=S)N2CCOCC2)cc1,9.9%,10.7%,3.55µM*,3.9%,1.26µM*
COc1cccc(CN2CCN(Cc3ccco3)CC2)c1,·,·,-2.8%,·,1.4%
CCCn1c(=O)c(C(=O)NCc2ccccn2)c(O)c2ccccc21,?,-10.7%,10µM*,12.5%,?
Cc1nn(C)c(-c2n[nH]c(=S)n2-c2ccccc2)c1Cl,-2.8%,1.7%,11.2µM*,3.0%,-8.4%
Fc1ccc2c(c1)/C(=N/Nc1ccccn1)CCS2,-9.6%,-13.7%,?,9.6%,?
CC1=C(C(=O)Nc2ccccc2C(F)(F)F)C(c2sccc2C)NC(=S)N1 (configuration not stated),-2.2%,-2.6%,20µM*,-7.3%,-1.8%
CCC(=O)Nc1ccc(C(=O)Cn2ncc(Cl)c(Cl)c2=O)cc1,?,-24.8%,-39.2%,?,-11.4%
CN(Cc1ccco1)c1ncnc2ccc(-c3cccc(C#N)c3)cc12,?,-19.5%,-11.1%,-14.5%,2.9%
Cc1cc(-c2csc3nc[nH]c(=S)c23)cc(C)c1C,-9.5%,?,0.316µM*,?,0.562µM*
O=C(CCCN1C(=O)c2cccnc2Oc2ccc(Cl)cc21)NCc1ccccc1F,2.6%,-4.3%,·,-4.1%,·
COc1ccc(NC(=O)c2cccc(N3CCCS3(=O)=O)c2)c(OC)c1,1.5%,-5.6%,·,1.9%,·
O=C(NCCNc1ccc([N+](=O)[O-])cc1)c1ccc(Cl)cc1,8.91µM*,-29.4%,?,-0.8%,?
O=C(CCC(=O)Nc1ccc(Br)cc1)N/N=C/c1ccc(F)cc1,·,·,0.2%,·,-7.6%
O=S(=O)(c1ccccc1F)N1CCN(CCc2ccccc2)CC1,·,·,4.3%,·,2.1%
S=C(NCC1CCCO1)Nc1cccc(Cl)c1 (configuration not stated),6.9%,3.7%,15.8µM*,1.4%,20µM*
COc1cccc(OC)c1C(=O)NCCOc1cc(C)cc(C)c1,·,·,25.3%,·,-0.8%
COc1cccc(CNC(=O)C2CCC(CNS(=O)(=O)c3ccc4c(c3)CCCC(=O)N4)CC2)c1 (configuration not stated),-10.0%,-15.6%,·,-5.3%,·
O=c1c2ccccc2nc(COc2ccccc2)n1/N=C/c1cc([N+](=O)[O-])ccc1O,?,?,5.01µM*,-3.7%,3.98µM*
CNc1nc(Nc2ccc(C)c(Cl)c2)c2cnn(C)c2n1,·,·,35.8%,·,-7.7%
O=C(COc1ccc([N+](=O)[O-])cc1)NNC(=S)NC(=O)c1ccc(Br)cc1,?,-7.3%,3.16µM*,-7.8%,?
